Measured values: PubChem BioAssay (Tox21)
Records with an inconclusive call do not appear. Calls of active or inactive are those of the source. Unless noted, calls follow the shape of the full dose curve.

How the values were obtained:
[1] = Nuclear factor erythroid 2-related factor 2/antioxidant responsive element (Nrf2/ARE) small molecule agonists: qHTS cell viability counter screen in human keratinocytes (AID 1919968; active = well fitted curve in the direction sought with a large enough effect in the repeat runs; an effect the other way counts as inactive or inconclusive; also: nearly all actives have a fitted effect of over 55% in size)
Method in brief: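 Seed 1,500 KeratinoSens cells per well, then incubate 5 h at 37 C/5% CO2. Add compounds in DMSO and incubate 23 h. Add CellTiter-Fluor, wait 1 h and read fluorescence.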

[2] = molecular target: Gonadotropin-releasing hormone receptor (Homo sapiens) (UniProt P30968); experiment: Human gonadotropin-releasing hormone receptor (GnRHR) small molecule agonists, calcium flux assay in GnRHR-HEK293 cells (AID 1920063); also: nearly all actives have a fitted effect of over 35% in size
Chain of Gonadotropin-releasing hormone receptor (Homo sapiens) (P30968 whole entry, looked up): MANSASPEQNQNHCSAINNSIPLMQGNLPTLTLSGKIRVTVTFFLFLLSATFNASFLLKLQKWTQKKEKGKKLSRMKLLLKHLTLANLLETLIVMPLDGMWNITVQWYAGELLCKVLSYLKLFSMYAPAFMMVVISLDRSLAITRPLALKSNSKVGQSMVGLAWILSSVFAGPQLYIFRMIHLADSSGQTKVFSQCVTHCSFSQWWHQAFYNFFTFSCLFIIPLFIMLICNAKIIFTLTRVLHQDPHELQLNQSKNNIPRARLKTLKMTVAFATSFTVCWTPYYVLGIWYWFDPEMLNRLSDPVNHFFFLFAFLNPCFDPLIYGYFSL
Method in brief: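 Cells: HEK293 stably expressing human GnRHR. Steps: overnight (18 h) culture, 1 h calcium dye loading at 37 C, compound addition, kinetic fluorescence read at 480/540 nm. Each compound tested at 15 concentrations in triplicate.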

[3] = G protein-coupled receptor (GPCR) small molecule agonists, calcium flux assay: HEK293 wild type cell line counter screen (AID 1920065)
Method in brief: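 Counter-screen of the Tox21 10K library for non-specific calcium release: dye-loaded cells received compounds in DMSO and were monitored by kinetic fluorescence (480/540 nm, 3 min). Fifteen concentrations, run in triplicate.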

[4] = p53 small molecule agonists, cell-based qHTS assay with human liver microsomes: qHTS cell viability counter screen (AID 1963579); also: nearly all actives have a fitted effect of over 45% in size
Method in brief: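 Metabolic activation used human liver microsomes and NADPH, both 0.5 mg/mL final, over 16 hours at 37 C on p53RE-bla cells (4,000/well). Cytotoxicity measured by CellTiter-Glo luminescence, 30 min at room temperature.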

[5] = p53 small molecule agonists, cell-based qHTS assay with rat liver microsomes: qHTS cell viability counter screen (AID 1963580); also: nearly all actives have a fitted effect of over 45% in size
Method in brief: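 Viability is assessed in parallel with the p53 reporter read: HCT-116 p53RE-bla cells receive compounds plus rat microsomes and NADPH (0.5 mg/mL final apiece), incubate 16 h at 37 C, and then CellTiter-Glo luminescence is recorded.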

[6] = p53 small molecule agonists, cell-based qHTS assay: qHTS cell viability counter screen (AID 1963581); also: nearly all actives have a fitted effect of over 45% in size
Method in brief: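 Cells: HCT-116 with p53 response element-driven beta-lactamase. Treatment: 16 h, 37 C, compounds in DMSO. Read: CellTiter-Glo luminescence after 30 min RT.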

[7] = molecular target: 5-hydroxytryptamine receptor 2A (Homo sapiens) (UniProt P28223); experiment: 5-hydroxytryptamine receptor 2A (HTR2A) small molecule antagonists, cell-based qHTS assay (AID 1963586); also: nearly all actives have a fitted effect of over 45% in size
Chain of 5-hydroxytryptamine receptor 2A (Homo sapiens) (P28223 whole entry, looked up): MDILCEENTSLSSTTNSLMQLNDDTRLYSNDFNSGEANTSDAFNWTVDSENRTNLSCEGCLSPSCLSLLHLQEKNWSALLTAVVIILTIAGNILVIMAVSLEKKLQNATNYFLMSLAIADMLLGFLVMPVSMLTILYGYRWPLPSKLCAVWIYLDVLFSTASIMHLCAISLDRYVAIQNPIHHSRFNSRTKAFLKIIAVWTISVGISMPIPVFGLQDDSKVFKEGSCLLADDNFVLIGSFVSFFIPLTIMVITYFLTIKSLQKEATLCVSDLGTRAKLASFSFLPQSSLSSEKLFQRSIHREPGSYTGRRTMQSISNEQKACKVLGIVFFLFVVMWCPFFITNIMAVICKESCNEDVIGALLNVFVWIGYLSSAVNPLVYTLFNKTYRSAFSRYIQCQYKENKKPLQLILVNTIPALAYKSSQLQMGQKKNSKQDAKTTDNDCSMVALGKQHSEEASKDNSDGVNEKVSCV
Method in brief: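 Antagonist-mode intracellular calcium assay: DOI (4 nM) added after 5 min compound pre-incubation at room temperature to dye-loaded HTR2A-CHO cells. Fluorescence followed for 3 min, sampled every second.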

[8] = molecular target: 5-hydroxytryptamine receptor 2A (Homo sapiens) (UniProt P28223); experiment: 5-hydroxytryptamine receptor 2A (HTR2A) small molecule agonists, cell-based qHTS assay (AID 1963587); also: nearly all actives have a fitted effect of over 30% in size
Method in brief: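 CHO cells stably expressing human HTR2A, plated 18 h, loaded with calcium dye 1 h at 37 C. Agonist mode: compounds added and intracellular calcium fluorescence recorded kinetically for 2 min at 1 sec intervals.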

[9] = molecular target: Muscarinic acetylcholine receptor M1 (Homo sapiens) (UniProt P11229); experiment: Cholinergic receptor muscarinic 1 (CHRM1) small molecule antagonists, cell-based qHTS assay (AID 1963588); also: nearly all actives have a fitted effect of over 40% in size
Chain of Muscarinic acetylcholine receptor M1 (Homo sapiens) (P11229 whole entry, looked up): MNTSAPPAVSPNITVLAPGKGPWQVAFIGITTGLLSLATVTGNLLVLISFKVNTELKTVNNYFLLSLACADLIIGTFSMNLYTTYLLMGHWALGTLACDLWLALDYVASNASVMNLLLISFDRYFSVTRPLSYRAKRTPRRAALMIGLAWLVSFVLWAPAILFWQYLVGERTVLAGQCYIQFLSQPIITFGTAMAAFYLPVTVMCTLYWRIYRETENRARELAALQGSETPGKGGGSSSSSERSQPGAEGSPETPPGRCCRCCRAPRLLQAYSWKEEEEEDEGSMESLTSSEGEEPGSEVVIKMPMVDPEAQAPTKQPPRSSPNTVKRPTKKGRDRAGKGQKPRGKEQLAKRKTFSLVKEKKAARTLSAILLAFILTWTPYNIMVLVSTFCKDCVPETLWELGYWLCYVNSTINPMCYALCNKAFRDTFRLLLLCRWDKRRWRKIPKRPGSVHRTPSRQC
Method in brief: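 CHRM1-CHO calcium-flux assay, antagonist mode. Cells were seeded 18 h, dye-loaded 1 h at 37 C and given compound for 5 min at RT, then acetylcholine was added at 50nM. FDSS fluorescence was read 3 min; 15 concentrations, three runs.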

[10] = molecular target: Muscarinic acetylcholine receptor M1 (Homo sapiens) (UniProt P11229); experiment: Cholinergic receptor muscarinic 1 (CHRM1) small molecule agonists, cell-based qHTS assay (AID 1963589); also: nearly all actives have a fitted effect of over 35% in size
Method in brief: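 Agonist-mode qHTS in CHO cells stably carrying human muscarinic M1. Intracellular calcium is tracked by fluorescence every second after compound transfer; each compound runs at 15 concentrations in three independent runs.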

[11] = cAMP Responsive Elements (CRE) small molecule agonists, cell-based qHTS assay (AID 1963590)
Method in brief: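 Agonist mode qHTS in CRE-bla HEK 293T cells: compounds dosed from DMSO for 3 h at 37 C/5% CO2, followed by LiveBLAzer B/G FRET substrate for 2 h at room temperature.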

[12] = cAMP Responsive Elements (CRE) small molecule antagonists, cell-based qHTS assay (AID 1963591; active = well fitted inhibition curve with a large enough effect in the signal ratio in the repeat runs, not every such curve was filed as active; the % refers to the signal ratio)
Method in brief: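 Antagonist mode: test compounds are co-incubated with the adenylyl cyclase activator NKH477 (0.25 uM final) on CRE-bla HEK293T cells for 3 h at 37 °C, followed by LiveBLAzer substrate loading.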

[13] = molecular target: Beta-2 adrenergic receptor (Homo sapiens) (UniProt P07550); experiment: Adrenergic beta2 receptor (ADRB2) small molecule antagonists, cell-based qHTS assay (AID 1963592); also: series mostly up to about 92 µM; nearly all actives have a fitted effect of over 50% in size
Chain of Beta-2 adrenergic receptor (Homo sapiens) (P07550 whole entry, looked up): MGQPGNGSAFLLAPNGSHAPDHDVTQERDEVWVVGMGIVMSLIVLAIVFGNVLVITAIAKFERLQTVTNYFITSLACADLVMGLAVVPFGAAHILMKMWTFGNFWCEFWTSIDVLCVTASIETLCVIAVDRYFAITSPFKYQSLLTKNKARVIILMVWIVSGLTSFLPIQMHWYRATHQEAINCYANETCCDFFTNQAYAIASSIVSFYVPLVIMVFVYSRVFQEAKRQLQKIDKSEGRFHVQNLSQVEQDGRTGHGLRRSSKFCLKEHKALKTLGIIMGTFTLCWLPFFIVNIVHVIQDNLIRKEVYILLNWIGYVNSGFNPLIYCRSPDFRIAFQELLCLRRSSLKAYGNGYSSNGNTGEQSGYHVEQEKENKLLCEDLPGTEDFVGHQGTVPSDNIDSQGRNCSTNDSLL
Method in brief: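 Cells (CHO, stable ADRB2 overexpression) incubated 18-20hr at 37C; compounds added from DMSO; agonist mix (1nM isoproterenol, 100uM IBMX, 25uM Ro-20-1724) added; 0.5hr RT; d2-cAMP and anti-cAMP-cryptate added; 1hr RT; 665/615 nm read.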

[14] = molecular target: D(2) dopamine receptor (Homo sapiens) (UniProt P14416); experiment: Dopamine D2 receptor (DRD2) small molecule agonists, cell-based qHTS assay (AID 1963594); also: nearly all actives have a fitted effect of over 35% in size
Chain of D(2) dopamine receptor (Homo sapiens) (P14416 whole entry, looked up): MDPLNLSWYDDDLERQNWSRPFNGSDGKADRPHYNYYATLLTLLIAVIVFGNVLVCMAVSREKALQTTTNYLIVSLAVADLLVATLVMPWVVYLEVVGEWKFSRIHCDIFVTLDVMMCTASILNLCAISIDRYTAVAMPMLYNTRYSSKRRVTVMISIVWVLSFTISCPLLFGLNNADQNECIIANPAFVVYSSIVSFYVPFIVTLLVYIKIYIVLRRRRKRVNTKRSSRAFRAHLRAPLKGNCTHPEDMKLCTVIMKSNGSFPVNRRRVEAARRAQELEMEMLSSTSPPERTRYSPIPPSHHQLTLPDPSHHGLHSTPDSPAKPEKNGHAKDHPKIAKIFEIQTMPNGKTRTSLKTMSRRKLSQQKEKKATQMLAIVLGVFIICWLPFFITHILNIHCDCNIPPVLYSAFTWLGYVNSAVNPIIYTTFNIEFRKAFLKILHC
Method in brief: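 HEK293 cells stably expressing human DRD2, pre-treated with PDE inhibitor Ro20-1724 (0.1 mM final) and compound 10 min at room temperature, then stimulated with NKH477 (200nM […]) for 30 min. cAMP read by HTRF (665/620 nm).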

[15] = molecular target: D(2) dopamine receptor (Homo sapiens) (UniProt P14416); experiment: Dopamine D2 receptor (DRD2) small molecule antagonists, cell-based qHTS assay (AID 1963595; active = well fitted inhibition curve with a large enough effect in the signal ratio in the repeat runs, with a control signal flat; the % refers to the signal ratio)
Method in brief: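 HTRF cAMP read-out at 665 and 620 nm emission (340 nm excitation). Antagonist mode: compounds were tested against 12 nM quinpirole in DRD2-HEK293 cells, with 200 nM NKH477 raising cAMP and 0.1 mM Ro20-1724 blocking its breakdown.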

[16] = molecular target: KiSS-1 receptor (Homo sapiens) (UniProt Q969F8); experiment: Human kisspeptin (KISS1R) small molecule agonists, calcium flux assay in KISS1R-HEK293 cells (AID 1920064; active = well fitted curve in the direction sought with a large enough effect in the repeat runs; an effect the other way counts as inactive or inconclusive)
Chain of KiSS-1 receptor (Homo sapiens) (Q969F8 whole entry, looked up): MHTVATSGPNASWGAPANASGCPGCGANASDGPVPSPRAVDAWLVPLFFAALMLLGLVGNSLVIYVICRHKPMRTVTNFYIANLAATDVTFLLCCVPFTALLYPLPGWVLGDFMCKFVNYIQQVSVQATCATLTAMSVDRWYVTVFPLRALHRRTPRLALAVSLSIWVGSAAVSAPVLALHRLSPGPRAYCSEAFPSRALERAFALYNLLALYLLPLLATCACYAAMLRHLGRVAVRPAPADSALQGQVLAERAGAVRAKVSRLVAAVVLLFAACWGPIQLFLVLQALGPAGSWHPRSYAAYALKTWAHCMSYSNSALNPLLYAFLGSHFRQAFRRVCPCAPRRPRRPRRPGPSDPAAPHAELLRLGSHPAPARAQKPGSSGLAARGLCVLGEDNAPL
Method in brief: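 Cells plated and incubated 18 h; dye added, 1 h at 37 C; compounds in DMSO pinned in; signal read at 480/540 nm every second for 3 min. Each compound tested at 15 concentrations in triplicate.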

[17] = p53 small molecule agonists, cell-based qHTS assay with human liver microsomes (AID 1963577);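 also: p53 response element beta-lactamase reporter cells with liver microsomes plus NADPH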
Method in brief: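 With metabolic activation: human liver microsomes (0.5 mg/mL final) plus NADPH (0.5 mg/mL final) added alongside compounds to p53RE-bla cells; 16 h 37 C exposure; beta-lactamase read by LiveBLAzer fluorescence.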

[18] = p53 small molecule agonists, cell-based qHTS assay with rat liver microsomes (AID 1963578)
Method in brief: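 Metabolic activation by rat liver microsomes and NADPH, each 0.5 mg/mL final, added right after compounds to p53RE-bla reporter cells (4,000/well, plated 5 h earlier). 16 h at 37 C, then LiveBLAzer substrate for 2 h at room temperature in the dark; fluorescence read-out.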

[19] = p53 small molecule agonists, cell-based qHTS assay (AID 1963582; active = well fitted activation curve with a large enough effect in the signal ratio in the repeat runs, not every such curve was filed as active; the % refers to the signal ratio)
Method in brief: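 Quantitative HTS in p53RE-bla cells: after a 5 h settling period, compounds delivered in DMSO were left on cells for 16 h at 37 C, and reporter induction was measured as fluorescence following 2 h substrate loading.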

[20] = molecular target: Beta-2 adrenergic receptor (Homo sapiens) (UniProt P07550); experiment: Adrenergic beta2 receptor (ADRB2) small molecule agonists, cell-based qHTS assay (AID 1963593);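 also: CHO cells stably overexpressing human ADRB2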
Method in brief: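 CHO cells stably over-expressing ADRB2 were plated overnight at 37C, then dosed with compounds plus a stimulation mix containing 100uM IBMX and 25uM Ro-20-1724 for 0.5hr at room temperature. cAMP was measured by HTRF competition, 1hr.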

Measured: Potency

N#CC(Br)Br
not listed: [16] | [17] | [18] | [19] | [20]
inactive: all other assays above

Cl[C@H]1OCCO[C@@H]1Cl
not listed: [2]
inactive: all other assays above

CC1(C)CC(=O)CC(C)(C)N1[O]
not listed: [2]
inactive: all other assays above

Cc1cc(O)ccc1Cl
not listed: [2] | [5] | [12]
inactive: all other assays above

COc1ccc(C=O)cc1OC
not listed: [2] | [20]
inactive: all other assays above

CCCN(CCC)N=O
not listed: [2] | [14] | [20]
inactive: all other assays above

Cc1nn(-c2cc(NS(C)(=O)=O)c(Cl)cc2Cl)c(=O)n1C(F)F
not listed: [2] | [7]
inactive: all other assays above
